In the library only some 2.4% were active in any assay of this set; here they are far more common.
POLB inh = inhibitors of human DNA polymerase beta; P06746; Pol beta primer extension/strand displacement, fluorescence kinetic; Potency, µM (titrated, usually from 114 µM), inactives show at the top dose activity change, negative = inhibition, hits mostly inhibitors; 1.3% of 340,000 active; also: % is scaled to controls: 0 for no effect and ±100 for the full control effect
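Curves were derived by four-parameter Hill fits of normalized qHTS data. The kinetic fluorescent primer-extension read was taken at 0 and 10 min after 50 nM substrate, following a 15 min room-temperature preincubation of 10 nM enzyme with compounds.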
TDP1 inh = blocks human tyrosyl-DNA phosphodiesterase 1; Potency, µM (doses to about 130 µM), without a hit: at the top dose activity change, negative = inhibition, actives largely listed as inhibitors; recombinant TDP1, AlphaScreen DNA substrate cleavage; Q9NUW8; 0.28% of 350,000 active; also: % is scaled to controls: 0 for no effect and ±100 for the full control effect; nearly all actives have a fitted effect of over 40% in size
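Tdp1 1 nM final; 15 min RT w/ cpd; substrate 15 nM, 5 min; beads 10 ug/ml, 10 min; AlphaScreen read. Neg ctrl: no enzyme.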
Pol iota inh = inhibitors of human DNA polymerase iota. Q9UNA4. Pol iota fluorescent replication assay, 10 min. Potency, µM (top dose mostly 115 µM), without a hit: at the highest dose activity, negative = inhibition, usual class: inhibitors. 1% of 390,000 active. AID 588590
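Pol iota at 10 nM preincubated 15 min with compounds at room temperature; reaction started with fluorescent substrate, 50 nM final. Fluorescence read kinetically at 0 and 10 min; buffer-only wells as negative control.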
POLH inh = blocks human DNA polymerase eta activity. Q9Y253. recombinant Pol eta, fluorescent DNA replication assay. Potency, µM (doses to about 114 µM), for inactives: at the top dose activity change, negative = inhibition, hits mostly inhibitors. 1.2% of 390,000 active. AID 588591; also: % is scaled to controls: 0 for no effect and ±100 for the full control effect
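Pol eta (10 nM) was preincubated with compounds for 15 min at room temperature, after which fluorescent replication substrate (50 nM final) was added to start the reaction. Fluorescence was read kinetically at 0 and 10 min.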
Pol kappa inh = DNA polymerase kappa (human) inhibition | Q9UBT6 | purified Pol kappa, fluorescent DNA synthesis assay, 10 min | Potency, µM (series often up to 107 µM), without a hit: at the highest dose activity, negative = inhibition, usual class: inhibitors | 0.53% of 400,000 active | AID 588579; also: % is scaled to controls: 0 for no effect and ±100 for the full control effect
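Activity was followed as the change in fluorescence between reads at 0 and 10 min after starting the reaction with 50 nM substrate. Beforehand, 10 nM polymerase had been preincubated with compound for 15 min at room temperature.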
FEN1 inh = human FEN1 inhibition; P39748; Recombinant FEN1 flap cleavage, fluorescence, 15 min; Potency, µM (doses to about 114 µM), inactives show top-dose activity change, negative = inhibition, usual class: inhibitors; 0.35% of 390,000 active; AID 588795; also: % is scaled to controls: 0 for no effect and ±100 for the full control effect; nearly all actives have a fitted effect of over 65% in size
Target sequence (P39748 whole entry, looked up): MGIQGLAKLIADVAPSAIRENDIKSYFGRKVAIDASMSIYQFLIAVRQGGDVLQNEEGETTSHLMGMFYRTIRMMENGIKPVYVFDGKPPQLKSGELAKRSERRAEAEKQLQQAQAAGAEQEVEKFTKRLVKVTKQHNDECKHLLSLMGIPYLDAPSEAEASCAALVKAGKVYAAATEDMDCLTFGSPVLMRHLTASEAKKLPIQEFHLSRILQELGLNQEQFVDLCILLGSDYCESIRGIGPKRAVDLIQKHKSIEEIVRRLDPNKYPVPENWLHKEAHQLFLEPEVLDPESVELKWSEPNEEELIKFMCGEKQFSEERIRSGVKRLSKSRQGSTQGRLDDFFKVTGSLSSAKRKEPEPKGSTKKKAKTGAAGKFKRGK
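Potency values derive from four-parameter Hill fits of normalized qHTS data. The reaction used 10 nM FEN1 preincubated 15 min at room temperature with compound, then 50 nM DNA substrate, read at 0 and 15 min.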
* marks the source's active call; other numbers are inactive results; ? = inconclusive; / = no result given; ! = repeats disagree; [ ] = remark or other dose. Calls follow the shape of the dose curve; as a rule, active = well fitted curve in the direction sought with a large enough effect; inconclusive = small, poorly fitted or top-dose-only effect, or another doubt; inactive = no such curve, though single readings can be large; an effect the other way counts as inactive or inconclusive. Potency is read from the fitted curve at half-maximal effect.

SMILES	POLB inh	TDP1 inh	Pol iota inh	POLH inh	Pol kappa inh	FEN1 inh
Cc1cccc(C)c1Nc1nnc(SC/C(O)=C(\C#N)c2nc3ccccc3[nH]2)s1	?	10%	-8%	18µM*	-16%	-10%
CN(C)c1ccc(/C=C/N2C=CCc3c2ccc2ccccc32)cc1	/	/	?	/	50µM*	11µM*
CC(C)OC(=O)c1c(NC(=O)C2c3ccccc3Oc3ccccc32)sc2c1CCCC2	-2%	3%	0%	-11%	8%	-9%
Cc1ccc(NC(=O)Cn2cc(S(=O)(=O)Cc3cccc(Cl)c3)c3ccccc32)cc1C	-2%	6%	16%	-22%	-3%	-6%
Cc1ccc2nc(CSc3nnc(Nc4ccccc4F)s3)cc(=O)n2c1	22µM*	?	?	-31%	-12%	3%
C=CCn1c(COc2ccc(F)cc2)nnc1SCC(=O)NC(=O)NCc1ccco1	25µM*	-2%	50µM*	?	?	3%
O=C(c1cccc2ccccc12)N1CCCCC1	38%	5%	7%	-8%	2%	6%
CC1CC(C)CN(C(=O)COC(=O)/C=C/c2cccc([N+](=O)[O-])c2)C1 (stereo unspecified)	/	-2%	?	-4%	-15%	0%
CCCCn1c(SCC(=O)c2ccc(OC)cc2OC)nc2cc(S(N)(=O)=O)ccc21	40µM*	2%	45µM*	25µM*	?	-11%
CC1C=CC=CC=CC=CC=CC=CC=CC(OC2OC(C)C(O)C(N)C2O)CC2OC(O)(CC(O)CC(O)C(O)CCC(O)CC(O)CC(=O)OC(C)C(C)C1O)CC(O)C2C(=O)O (stereo unspecified)	/	/	1.3µM*	0.89µM*	18µM*	-17%
CC(C)(C)c1ccc(C(=O)N/C(=C\c2ccco2)C(=O)Nc2ccccc2C(=O)O)cc1	?	8%	?	35µM*	?	3%
COc1ccc2c3c(cccc13)C(=O)CC2	16%	/	132%	-22%	-14%	50µM*
CC(/C=C/C=C(\C)C(=O)O[C@@H]1O[C@H](CO[C@@H]2O[C@H](CO)[C@@H](O)[C@H](O)[C@H]2O)[C@@H](O)[C@H](O)[C@H]1O)=C\C=C\C=C(C)\C=C\C=C(/C)C(=O)O[C@@H]1O[C@H](CO[C@@H]2O[C@H](CO)[C@@H](O)[C@H](O)[C@H]2O)[C@@H](O)[C@H](O)[C@H]1O	/	-15%	/	/	21µM*	/
Cc1ccc(S(=O)(=O)N2CCN(c3nc(-c4cccs4)nc4ncccc34)CC2)cc1	/	/	13%	/	1%	6%
O=C1C2C3C=CC(C2C(=O)N1c1nccs1)C1C(=O)N(c2nccs2)C(=O)C31 (stereo unspecified)	11%	/	16%	-24%	-4%	13%
CCc1cccc(C)c1NC(=O)Cn1c(=O)n(-c2cccc(C)c2)c(=O)c2c1c1cc(C)ccc1n2C	37%	3%	-1%	0%	?	-13%
O=C(CSc1nc2c([nH]c3ccccc32)c(=O)n1-c1ccc(F)cc1)NCc1ccc(F)cc1	-2%	7%	?	0%	3%[60.1 µM]	10%
O=c1cc(-c2ccccc2)oc2cc(O)ccc12	/	11%	-8%	-2%	-4%	5%
COc1cccc(NS(=O)(=O)c2ccc3c(c2)CCCN3C(C)=O)c1	79µM*	2%	-34%	5%	-6%	-10%
CCCN(Cc1cccs1)C(=O)Nc1ccc(F)c(Cl)c1	16%	-9%	94%	-3%	5%	-22%
COc1cc(/C=C2\C(=N)N3N=CSC3=NC2=O)cc(Br)c1OC(=O)c1ccco1	?	-3%	?	79µM*	-14%	-4%
CS(=O)(=O)c1ccc2nc(NC(=O)Nc3ccc(Cl)c(Cl)c3)sc2c1	-16%	-2%	139%	-16%	-8%	5%
CC(=O)N1CCC2(CCCN(c3ccncc3)C2)CC1	/	/	/	/	2%[60.1 µM]	/
Cc1cc(O)c(C(=O)/C=C/c2cccc([N+](=O)[O-])c2)c(=O)o1	?	/	40µM*	79µM*	?	-9%
Cc1cccn2c(=O)c3cc(C(=O)NC(C)(C)C)n(C)c3nc12	-13%	1%	10%	-18%	-2%	2%

Source: PubChem
